Measured values taken from PubChem BioAssay AID488841 (Sanford-Burnham Center for Chemical Genomics, 2010).
Hit rate of the full screen: of about 1,400 compounds, about 380 (27%) were called active. Some of the results follow. A number with no mark means an inactive call.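 How the source made its calls: active means mean inhibition above 50% across duplicate retests at 10 µM; inactive means the rest.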

Test: yeast NALP1 reporter signal suppression – S. cerevisiae, luminescence, single concentration, NALP1 inhibitor project, confirmation (AID 488841);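 further: plate controls were DMSO in galactose medium for no effect and cells in plain SD medium for full effect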
Settings: S. cerevisiae NALP1/ASC/Caspase-1 reporter, beta-gal luminescence; at 10 µM; active compounds read high

Structure (SMILES)	inhibition
CCOC(=O)n1c(=O)n(Cc2ccccc2)c2ccccc21	25.8%
O=C(Nc1ccc2c(c1)CCC2)c1ccccc1	73.4% (active)
CC(NC(=O)/C(C#N)=C/c1ccc(Cl)c([N+](=O)[O-])c1)c1ccccc1 (stereo not drawn)	51.1% (active)
COc1ccc(N(CCC#N)S(=O)(=O)c2ccc(Cl)cc2)cc1	26.2%
CN(C)CCN(Cc1ccccc1)c1nccc(N(C)C)c1C#N	25.1%
Cc1ccc(Cl)cc1N1CCN(S(C)(=O)=O)CC1	39.6%
CCN(CC)c1ccc(NC(=O)Cn2cc3c(n2)CCC(C)C3)c(C)c1 (stereo not drawn)	50.9% (active)
CN1CCN(S(=O)(=O)c2ccc(NC(=S)NC(=O)C(C)(C)C)cc2)CC1	26.6%
CCOC(=O)C1CCCN(C2CC(=O)N(c3cccc(C(F)(F)F)c3)C2=O)C1 (stereo not drawn)	32.6%
Cc1cccc(/C(N)=N/OC(=O)c2cccc3ccccc23)c1	28.9%
c1ccc(COc2ccc(OCCN3CCCCC3)cc2)cc1	35.1%
Cc1nc(-c2ccccc2)cn2c1nc1ccccc12	49%
COc1ccc(CCNC(=O)CN2CCC(C)CC2)cc1OC	22.5%
COc1cc(/C=C2\SC(=Nc3ccc(F)cc3)N(c3ccc(F)cc3)C2=O)ccc1OCC(=O)O	26.6%
CC(=O)N1CC[n+]2c(-c3ccc(Cl)cc3Cl)csc21	19.1%
CCC(C)(C)NCC(=O)Nc1ccc(OC(F)(F)F)cc1	36.4%
Cc1cccc(C(=O)NNC(=O)CN2C(=O)c3ccccc3C2=O)c1	24.9%
O=C(Nc1ccc(-c2cn3ccccc3n2)cc1)c1ccco1	76.8% (active)
CS(=O)(=O)N(Cc1ccccc1)c1ccc(C(=O)Nc2ccc3c(c2)OCO3)cc1	33.1%
CN1c2ccccc2-c2nc3ccccc3n2C1c1cccs1 (stereo not drawn)	26.3%
CCOC(=O)c1c(C)[nH]c2c1-c1ccccc1C(=O)C2=O	25.1%

Structure (SMILES)	inhibition
COc1ccc(CCNC(=O)c2sc3cc(C)ccc3c2Cl)cc1	35.8%
Cc1ccc2nc(N(CCCN(C)C)C(=O)c3sc4ccccc4c3Cl)sc2c1	53.6% (active)
CCCCNC(=O)Nc1cc(C)on1	23.2%
CCOc1ccc(S(=O)(=O)N2c3ccccc3CC2C)cc1 (stereo not drawn)	54.5% (active)
CC(C)C(C)NC(=O)COc1ccc(S(=O)(=O)N2CCOCC2)cc1[N+](=O)[O-] (stereo not drawn)	10.1%
CCCCCCC1CCC(C(=O)Nn2c(C)nc3ccccc3c2=O)CC1 (stereo not drawn)	44.8%
Cc1cc(Br)ccc1OCCn1ccnc1	43%
Cc1ccc2nc(-c3ccc(NC(=O)CN(c4ccccc4C)S(C)(=O)=O)cc3)sc2c1	37.2%
CCNC(=S)SCCOc1ccccc1C	57.5% (active)
COC(=O)c1cc(=O)n(-c2c(Cl)cc(C(F)(F)F)cc2Cl)[nH]1	28.1%
O=c1cc(CSc2ccc(Cl)cc2)[nH]c2[nH]n(-c3ccccc3)c(=O)c12	29.9%
CCCCCCOc1ccc(/C(C)=N/NC2=NCCN2)cc1	51.5% (active)
O=C(Nc1nc2c(c(=O)[nH]1)CCCC2)C1CC1	27%
CSc1sc(C(=O)N2CCc3ccccc32)cc1S(=O)(=O)C(C)C	20.9%
O=C(Cc1noc2ccccc12)Nc1ccc(Cl)cc1	55.3% (active)
Cc1ccc(NCC(=O)Nc2c(C)n(C)n(-c3ccccc3)c2=O)cc1S(=O)(=O)N(C)C	15.9%
CC(NC(=O)/C(C#N)=C/c1ccc([N+](=O)[O-])o1)c1ccccc1 (stereo not drawn)	52.1% (active)
O=C(CCSCc1cccc(Cl)c1)NCCc1ccccc1	45.4%
CC(=O)Nc1sc2c(c1-c1nc3ccccc3s1)CCN(C(C)C)C2	92.9% (active)
CCc1cccc(C)c1NC(=S)NCCc1c(C)[nH]c2ccc(C)cc12	34.2%
COc1ccc(NC(=S)SC)cc1OC	52.4% (active)

Structure (SMILES)	inhibition
COc1ccc(-c2nc(CCNC(=O)c3cccs3)cs2)cc1	41.9%
CN1CCN(C(=O)CSc2nc3c(c(=O)n(C)c(=O)n3C)n2C)CC1	29.1%
CCCCCCCCCCCCCCCC[n+]1cccc(C(=O)N(CC)CC)c1	80.4% (active)
C/C(=N\N(C)C)C1=C(O)c2ccccc2C1=O	29.9%
CCOC(=O)c1ccc(NC(=O)c2nccnc2C(=O)O)cc1	18.4%
CC1CCN(c2ccccc2NC(=O)c2ccc(N3CCOCC3)c([N+](=O)[O-])c2)CC1	1.35%
CC(C)c1nc2sc3c(=O)[nH]cnc3c2c2c1CCC2	22%
CC(C)c1ccc(N2C(=O)CC(Sc3ncn[nH]3)C2=O)cc1 (stereo not drawn)	48.5%
CCCCCCOc1ccc(-c2ccc(C#N)cn2)cc1	34.9%
COc1ccc(CNc2nc(C)c([N+](=O)[O-])c(C)c2C#N)cc1	29.2%
O=C1C=CC(=O)N1c1ccc(N2CCCCC2)cc1	70.8% (active)
CCOc1ccc2nc(SC3CC(=O)N(c4cccc(OC)c4)C3=O)sc2c1 (stereo not drawn)	32.1%
O=[N+]([O-])c1ccc(N2CCN(c3ccc(Cl)nn3)CC2)c(Cl)c1	29.9%
O=C(O)[C@@H](c1ccccc1)N1Cc2ccccc2C1=O	26.9%
Cc1cccc(NC2=C(Cl)C(=O)OC2NC(=O)c2ccccc2)c1 (stereo not drawn)	7.1%
CCCc1cc(C(=O)Nc2c(C)n(C)n(-c3ccccc3)c2=O)no1	23.7%
COCCNC(=O)CCc1ccc(S(=O)(=O)Nc2ccc(C)cc2)cc1	25.8%
N#Cc1ccc(NC(=O)Nc2ccc(Cl)cc2)cc1	67% (active)
COc1ccccc1OCC(=O)NCCSCc1ccccc1Cl	55.5% (active)
O=C(COC(=O)/C=C/c1cccs1)Nc1nc(-c2ccccc2)cs1	13.8%
Cc1cc(N/N=C/c2ccc(Cl)cc2)nc(NCc2ccccc2)n1	33.7%
